Compound activity (PubChem BioAssay)
The list is not random: actives were taken first. Their share in the collection is about 7.1%.
MCF10A rerep: A quantitative high throughput screen for small molecules that induce DNA re-replication in MCF 10a normal breast cells | MCF 10A DNA re-replication, Hoechst nuclear intensity, 48 h | actives 2.9% (n = 350,000) | AID 624296, 2012 | Potency, µM (doses to about 46.1 µM), inactives show top-dose activity, positive = re-replication, actives largely listed as activators; also: potency is read from the fitted curve at half-maximal effect; % of control where 0% means no effect; nearly all actives have a fitted effect of over 50% in size
PINK1 expr mod: A Quantitative High throughput Screen to Identify Chemical Modulators of PINK1 Expression | PINK1 immunofluorescence, high-content cytometry, 24 h | Potency, µM (titrated, usually from 76.6 µM), for the others: top-dose activation (PINK1 increase), usual class: activators | actives 0.2% (n = 410,000) | AID 624263, 2012; active = well fitted activation curve with a large enough effect; inconclusive = small, poorly fitted or top-dose-only effect; cell line not stated here; also: potency is read from the fitted curve at half-maximal effect; % of control where 0% means no effect; nearly all actives have a fitted effect of over 65% in size
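Fluorescence from anti-PINK1 antibody, together with nuclear and cell stains, was scanned on a laser-scanning cytometer. Before staining, stable-line cells were incubated 24 hours with compounds at 5 concentrations; primary antibody 12 h at 10 degrees C.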
ATXN2 expr inh: Primary qHTS for Inhibitors of ATXN expression | Potency, µM (top dose mostly 57 µM), without a hit: at the highest dose activity change, negative = inhibition, usual class: inhibitors | AID 1745845, 2022 | actives 0.72% (n = 360,000) | HEK-293 ATXN2-luciferase reporter, luminescence, 24 h; also: potency is read from the fitted curve at half-maximal effect; % is scaled to controls: 0 for no effect and ±100 for the full control effect; nearly all actives have a fitted effect of over 55% in size
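ATXN2-luciferase reporter cells (luciferase flanked by upstream and downstream ATXN2 gene portions) were treated 24 h at 37 °C with compounds at up to 57 uM. SteadyGlo luminescence gave expression; GF-AFC fluorescence gave viability.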
S2 tox: Viability Counterscreen for Primary qHTS for Inhibitors of ATXN expression | S2 cells (HEK-293 line with an ATXN2-luciferase reporter) viability, CellTiter-Fluor protease fluorescence, 24 h | Potency, µM (titrated, usually from 56.7 µM), actives largely listed as cytotoxic | actives 0.49% (n = 400,000); also: potency is read from the fitted curve at half-maximal effect; nearly all actives have a fitted effect of over 40% in size
SW480 rerep: A quantitative high throughput screen for small molecules that induce DNA re-replication in SW480 colon adenocarcinoma cells; SW480 DNA re-replication, Hoechst DNA content imaging, 48 h; Potency, µM (doses to about 46.1 µM), without a hit: top-dose re-replication activation, hits mostly activators; actives 1.8% (n = 340,000); also: potency is read from the fitted curve at half-maximal effect; % of control where 0% means no effect; nearly all actives have a fitted effect of over 55% in size
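SW480 cells exposed to compounds for 48 hr at 37 C, 5% CO2, then Hoechst-stained 40 min. Nuclear DNA content imaged by fluorescence scanning (405 nm excitation, 500-530 nm emission); re-replication scored as increased high-intensity nuclei.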
IL-1B inflam inh: qHTS for Inhibitors of Inflammasome Signaling: IL-1-beta AlphaLISA Primary Screen. actives 4.7% (n = 360,000). THP-1 LPS/ATP IL-1B secretion, AlphaLISA, 16 h; hits give low values. activity change, % at 57.5 µM; in the data active = activity change below about -50%; inconclusive = mostly about -30% to -49%; also: % is scaled to controls: 0 for no effect and ±100 for the full control effect
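THP-1 cells pretreated 1 hr with compounds (up to 57.5 uM final), then stimulated with LPS (250 ng/mL final) plus ATP (1.25 mM final); secreted IL-1B measured by AlphaLISA after 16 hr, decreased signal indicating inhibition.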
* = called active by the depositor; i = inactive; ? = inconclusive; · = no result shown; [ ] = dose if it differs, or a comment. Unless noted, calls follow the shape of the dose curve; as a rule, active = well fitted curve in the direction sought with a large enough effect; inconclusive = small, poorly fitted or top-dose-only effect, or another doubt; inactive = no such curve, though single readings can be large; an effect the other way counts as inactive or inconclusive.

SMILES	MCF10A rerep	PINK1 expr mod	ATXN2 expr inh	S2 tox	SW480 rerep	IL-1B inflam inh
O=C1S/C(=C/c2ccccc2F)C(=O)N1CCN=C1NS(=O)(=O)c2ccccc21	10.8%	2.4%	0.8%	i	3.2%	-97.4*
Cc1nn(-c2ccc(N3CCCC3)nn2)c(C)c1CCC(=O)N1CCN(c2ccccc2)CC1	·	1.2%	·	·	·	·
C/C(=N\NC(=O)C1COc2ccccc2O1)c1ccccn1 (configuration not stated)	18.4µM*	-2.7%	3.55µM*	?	13.8%	0.0
CCCCOc1ccc(C(=O)N2CCN(CCc3ccncc3)CC2)cc1	·	-1.5%	-5.0%	i	·	·
CCCCC(=O)Nc1nn(CC(C)C)c2nc3ccccc3cc12	?	5.4%	?	i	?	15.8
CCn1cc(C(=O)NCc2ccccc2OC)c(=O)c2cc(S(=O)(=O)N3CCCCCC3)ccc21	·	1.9%	4.7%	i	·	·
CCCCN(CC)CCCNC(=S)Nc1ccc2nc(N3CCN(C)CC3)cc(C)c2c1	3.9%	2.3%	-30.2%	?	?	-54.0*
COc1ccc(C(=O)CSc2nnc(-c3cccnc3)n2Cc2ccco2)cc1	-1.6%	-0.5%	-6.3%	i	-3.4%	?
CC(=O)c1ccc(O)c(C(N)=O)c1	·	·	3.2%	i	·	·
COc1ccc(C2c3[nH]c4ccccc4c3C[C@H]3C(=O)N(C4CCN(Cc5ccccc5)CC4)CC(=O)N23)cc1OC (some centres not stated)	?	1.5%	-27.3%	i	18.4µM*	-24.5
Brc1ccc2c(c1)C(c1ccc(N3CCOCC3)cc1)=NNC(c1cccs1)=N2	13.0%	-2.5%	-2.0%	i	1.6%	-28.0
ClCC1NCC(c2ccccc2Cl)c2c1[nH]c1ccccc21 (configuration not stated)	3.66µM*	16.4%	15.2%	i	-8.8%	-6.9
COc1ccc(CNCc2cccc(Oc3ccccc3)c2)cc1	2.6%	12.5%	-11.9%	i	-1.8%	-79.9*
COc1ccc(C(c2c(O)cc(C)oc2=O)c2c(O)cc(C)oc2=O)cc1	-5.6%	-0.5%[38.3 µM]	5.1%	i	-1.5%	18.6
C=C(CCC(=O)c1ccccc1)C(=O)c1ccccc1	9.2µM*	-3.8%	?	?	?	-83.4*
COC(=O)c1oc2ccc(OC)cc2c1N	1.7%	0.9%[38.3 µM]	19.8%	i	-12.6%	-11.6
Cc1ccc(OCCCC(=O)Nc2sc3c(c2C(N)=O)CCCC3)cc1	·	4.2%	-20.1%	i	·	·
NC(=O)c1ccc(NC(=O)COC(=O)c2c3c(nc4ccccc24)/C(=C\c2cccs2)CCC3)cc1	23.1µM*	-0.1%	·	i	20.6µM*	-5.3
Nc1nonc1-n1nnc(C(=O)N/N=C/c2c(Cl)cccc2Cl)c1CSC1=NCCS1	10.1%	0.6%	-9.5%	i	24.0%	0.0
Nc1c(C(=O)N/N=C/c2ccc(F)cc2)oc2nc(-c3ccccc3)cc(-c3ccco3)c12	20.6µM*	?	-32.2%	·	355.4%	·
COc1cc(/C=C2/C(=O)NN(c3cccc(C)c3)C2=O)ccc1OC(=O)c1ccco1	?	1.1%	-36.0%	?	-45.4%	-68.9*
COc1ccc(Cl)cc1S(=O)(=O)Nc1ccc2[nH]c(=O)[nH]c2c1	·	0.4%	·	·	·	·
O=C1c2ccc(-c3nc4ccccc4o3)cc2C(=O)N1Cc1cccnc1	9.2µM*	·	-4.0%	i	?	14.6
COCCNC(=O)C1(C)CCCN(C(=O)COc2ccccc2)C1 (configuration not stated)	·	3.8%	10.5%	i	·	-84.6*
CNC(=O)c1cc2c(=O)n3cccc(C)c3nc2n(C(C)C)c1=N	3.66µM*	0.0%	-15.7%	·	?	4.2
SMILES	MCF10A rerep	PINK1 expr mod	ATXN2 expr inh	S2 tox	SW480 rerep	IL-1B inflam inh
CC(C)COc1ccc(-c2nn(-c3ccccc3)cc2C(=O)Nc2nccs2)cc1	-178.4%[0.0737 µM]	?	4.3%	i	?	53.2
C=CC[C@@H](CC(=O)N(CCO)Cc1ccccc1)C(=O)NCCOC(=O)[C@@H](CC=C)Cc1ccc(F)cc1	9.2%	-0.5%	-21.5%	?	-48.0%	-1.9
CCOC(=O)c1sc(N(Cc2ccccc2)C(=O)COC(=O)c2ccc(O)cc2)nc1C	9.2µM*	-3.4%	?	i	?	?
O=C(NCCCN1CCOCC1)C(=O)N/N=C/c1c(Cl)cccc1Cl	-4.2%	2.7%	-6.4%	i	-11.3%	0.0
C/C(=N/Nc1ccnc2cc(Cl)ccc12)c1ccc(O)cc1	?	8.8%	-34.4%	?	-2.5%	-54.2*
O=C(Cc1nc2ccccc2[nH]1)N/N=C/c1ccccc1	11.6µM*	1.4%	17.8%	i	20.6µM*	5.2
O=C(CSc1ccccc1)Nc1ccc2c(c1)OCCO2	?	1.2%	70.1%	i	-0.3%	-1.6
C=CCNc1nc(-c2cccc(OC)c2O)nc2ccccc12	23.1µM*	2.6%	-20.3%	i	3.5%	-12.4
Cc1ccc2c(C(=O)CCl)c(C)[nH]c2c1	18.4µM*	-0.7%	20.3%	i	?	-97.6*
CC1(C(=O)Nc2cccc3cccnc23)CCN1Cc1ccccc1OC(F)F (configuration not stated)	·	4.7%	?	?	·	-9.3
CCCN1CNc2c(c(=O)[nH]c(=S)n2CCc2ccc(Cl)cc2Cl)C1	·	0.7%	·	·	·	·
O=C(NCCc1ccc(Cl)cc1)C1CCN(Cc2cc3ccccc3n2Cc2ccccc2)CC1	·	-0.1%	-25.3%	i	·	·
CCCCOCCCNC(=O)CN1C(=O)c2ccccc2C1=O	3.66µM*	·	0.8%	i	27.9%	22.2
COc1ccc(NC(=O)Nc2cnccn2)c(OC)c1	-17.3%	-0.8%	21.4%	i	-6.0%	-23.1
CCN(CC(=O)Nc1c(F)cccc1F)C(=O)/C=C/c1ccc(S(=O)(=O)N2CCCCCC2)cc1	2.9%	9.5%	-14.5%	i	8.8%	-58.4*
Cc1cc(N2CCOCC2)nc(NCc2ccccc2)n1	7.31µM*	·	-17.6%	i	0.5%	-14.7
